High-throughput results (PubChem BioAssay)
Not all results are given here.
aSyn 5UTR act: Activators via SNCA 5'UTR binding, MLPCN; AID 1814; activity score, % (tested at 7.5 µM), hits read low; alpha-synuclein 5'UTR reporter, activators screen; 300,000 compounds, 7.1% hits; in the data active means activity score below about -60%
* = called active by the depositor.

For O=Cc1ccccc1OCc1ccc2c(c1)OCO2 the results were aSyn 5UTR act -258*.
For Cc1cc(NCc2ccccn2)n2ncc(-c3ccc(Cl)cc3)c2n1 the results were aSyn 5UTR act -97*.
Screening CCC(=O)NC(c1cccs1)c1cc(Cl)c2cccnc2c1O (stereo not given) returned aSyn 5UTR act 86.
Screening Cc1cccc(-c2noc(C3CCCCC3)n2)c1 returned aSyn 5UTR act -150*.
For Oc1ccc2c(c1)oc1cc(O)ccc12 the results were aSyn 5UTR act -178*.
Screening CCSc1ncc(/C=N/Nc2ccc([N+](=O)[O-])cc2)n1C returned aSyn 5UTR act -194*.
`COc1ncccc1-c1nnn(-c2ccc(Cl)c(Cl)c2)n1` gave aSyn 5UTR act -169*.
Screening CCc1ccc(NC(=O)c2noc3c2CCc2ccccc2-3)cc1 returned aSyn 5UTR act -95*.
COc1ccc(-c2cc(=Nc3c(C)n(C)n(-c4ccccc4)c3=O)c3ccccc3o2)cc1 was read as aSyn 5UTR act -270*.
C=C(C)CSc1nc2ncc(Cl)cc2[nH]1 was read as aSyn 5UTR act -74*.
`COC(=O)c1c(-c2ccccc2)csc1NC(=O)c1ccco1` gave aSyn 5UTR act -168*.
Screening C/C(=C\c1ccccc1)C(=O)Nc1nc2ccc([N+](=O)[O-])cc2s1 returned aSyn 5UTR act -79*.
Cc1cc(=O)[nH]c(S/C=C/c2ccccc2)n1 was read as aSyn 5UTR act -78*.
For CCCn1nnc(NC(=O)c2cc3ccccc3o2)n1 the results were aSyn 5UTR act -156*.
For Cc1scc(C(=O)N/N=C/c2ccc([N+](=O)[O-])o2)c1C the results were aSyn 5UTR act 85.
For COc1ccc(-c2csc(Nc3ccccn3)n2)cc1OC the results were aSyn 5UTR act -170*.
COCC1CCCN(C(=O)c2ccc3nc(Cc4cccc(Cl)c4)oc3c2)C1 (stereo not given) was read as aSyn 5UTR act -77*.
For Cc1ccc2nc(-c3ccc(NC(=O)C(C)Sc4nncs4)cc3)sc2c1 (stereo not given) the results were aSyn 5UTR act 61.
CC(=O)NC(=S)Nc1ccc2oc(-c3cc(F)c(F)cc3Cl)nc2c1 was read as aSyn 5UTR act -111*.
`CC(=O)Cc1nsc(Nc2ccc3c(c2)OCCO3)n1` gave aSyn 5UTR act -125*.
N=c1oc2cc(O)ccc2cc1C(=O)Nc1ccc(F)cc1 was read as aSyn 5UTR act -148*.
`CO/C([O-])=N/c1c[n+](-c2ccc(C)cc2)no1` gave aSyn 5UTR act -62*.
Screening O=C(OCC(=O)N1CCCC1=O)c1nc(Cl)c(Cl)c(Cl)c1Cl returned aSyn 5UTR act -131*.
Cc1cc(C)c(C(=O)CN2C(=O)NC3(CCCCCC3)C2=O)cc1C was read as aSyn 5UTR act -72*.
CCOc1ccc(OCc2ccc(C(=O)N(CC)CC)cc2)cc1 was read as aSyn 5UTR act -155*.
Screening CCc1ccc2nc(NC(=O)CSCc3c(C)noc3C)sc2c1 returned aSyn 5UTR act -73*.
For O=C1CC(c2ccc3c(c2)OCCO3)Oc2ccc([N+](=O)[O-])cc21 (stereo not given) the results were aSyn 5UTR act -163*.
`CCCc1nc2oc3c(NCc4ccccn4)ncnc3c2c2c1COC(C)(C)C2` gave aSyn 5UTR act 53.
COc1cccc(-c2ccc(-c3noc(-c4cccs4)n3)c(OC)n2)c1 was read as aSyn 5UTR act -85*.
Screening N#Cc1ccc(C(=O)NC2=NCCS2)cc1 returned aSyn 5UTR act -141*.
CC1Cc2ccccc2N1C(=O)c1ccc(Br)o1 (stereo not given) was read as aSyn 5UTR act -129*.
COc1ccccc1OCc1cc(C(=O)N(C)CCC2CCCCO2)no1 (stereo not given) was read as aSyn 5UTR act -96*.
`COc1cc(/C=C/[N+](=O)[O-])ccc1OC(=O)c1cc2ccccc2oc1=O` gave aSyn 5UTR act -102*.
For CN=c1sc(C(=O)Nc2cccc(Cl)c2)cc(=O)n1C the results were aSyn 5UTR act -140*.
Screening CCOc1ccc(NS(=O)(=O)c2cc(OC)ccc2OC)cc1 returned aSyn 5UTR act -91*.
`CCOC(=O)Nc1nc2ccccc2s1` gave aSyn 5UTR act -125*.
For O=C1c2ccccc2NC(c2ccc(O)cc2)N1c1ccccc1 (stereo not given) the results were aSyn 5UTR act -64*.
For O=C(N/N=C/c1ccc(F)cc1)c1sccc1OCc1ccc(F)cc1 the results were aSyn 5UTR act -94*.
For O=C(Nc1cccc2ccccc12)c1ccc([N+](=O)[O-])o1 the results were aSyn 5UTR act -179*.
`O=C(COC(=O)/C=C/c1ccccc1Cl)NCCNC(=O)COC(=O)/C=C/c1ccccc1Cl` gave aSyn 5UTR act -63*.
Screening O=C(Nc1ccc2c(c1)OCO2)Nc1ccc2c(c1)OCO2 returned aSyn 5UTR act -129*.
`CC1CC(=O)NN=C1c1ccc(NCCO)c([N+](=O)[O-])c1` (stereo not given) gave aSyn 5UTR act 76.
`Cc1ccc(Nc2ncc3c(n2)CC(C)CC3=O)c(C)c1` (stereo not given) gave aSyn 5UTR act -82*.
`COc1cccc2cc(C(=O)Nc3ccccc3C)/c(=N/O)oc12` gave aSyn 5UTR act -114*.
Screening Cc1[nH]c2ccccc2c1-c1nc2ccccc2[nH]1 returned aSyn 5UTR act -78*.
Screening c1ccc(-c2ccc(-c3[nH]ncc3CN3CCC(N4CCSCC4)CC3)cc2)cc1 returned aSyn 5UTR act -143*.
Screening O=C(Nc1ccccc1)O[C@@H]1C[C@H]2CCC(=O)N3CC[C@@H](C1)[C@@H]23 returned aSyn 5UTR act -136*.
COCCn1c(C)cc(C2=NNC(=NC3CC3)SC2)c1C was read as aSyn 5UTR act 112.
`CCOC(=O)CCn1nc(-c2ccc(Cl)cc2)cc1N` gave aSyn 5UTR act -129*.
c1ccc(-c2nccc(-c3ccc4c(c3)OCO4)n2)cc1 was read as aSyn 5UTR act -105*.
`O=C(Cn1cnc2ccccc2c1=O)c1ccccc1` gave aSyn 5UTR act -80*.
Cc1ccc(C(=O)Nc2ccccc2Sc2ccccc2)cc1 was read as aSyn 5UTR act -62*.
`CCn1cc(/C=C/C(=O)Nc2ccc(C)cc2Br)cn1` gave aSyn 5UTR act -82*.
For Cc1cc(C)c2c(CCl)cc(=O)oc2c1 the results were aSyn 5UTR act 91.
Screening COc1ccc2nc3sc(C(=O)NCCCN4CCc5ccccc5C4)cc3cc2c1 returned aSyn 5UTR act -84*.
For O=C(Nc1ccc2c(c1)OCO2)Oc1ccccc1 the results were aSyn 5UTR act -106*.
`Cc1ccc(C(=O)Nc2ccc(SC(F)F)cc2)s1` gave aSyn 5UTR act -161*.
For COc1ccc(NC(=O)c2ccc3nc[nH]c3c2)cc1 the results were aSyn 5UTR act -81*.
For CS(=O)(=O)N1N=C(c2ccccc2)CC1c1ccc2nccnc2c1 (stereo not given) the results were aSyn 5UTR act -77*.
`COc1ccc(Cl)cc1C(=O)O/N=C(\N)c1ccc(Cl)cc1` gave aSyn 5UTR act -267*.
CN(C)CC(CCC(CN(C)C)C(O)(c1ccccc1)c1ccccc1)C(O)(c1ccccc1)c1ccccc1 (stereo not given) was read as aSyn 5UTR act 101.
Screening Cc1cccc(NC(=O)Nc2ccc(Cl)cc2)n1 returned aSyn 5UTR act -99*.
Screening O=C(Nc1ccccc1)Nc1ccccc1Br returned aSyn 5UTR act -94*.
Screening O=C(Nc1ccc2c(c1)OCCO2)C1CC(c2ccccc2Cl)=NO1 (stereo not given) returned aSyn 5UTR act -124*.
Screening COc1ccnc(CSC(N)=Nc2cccc(C(F)(F)F)c2)c1 returned aSyn 5UTR act -81*.
CN1CCN(Cc2cc(COCc3ccccc3)c3cccnc3c2O)CC1 was read as aSyn 5UTR act 99.
